Measurements reported in PubChem BioAssay (NCATS).
Where “and” joins values, the source holds several entries; their conditions need not be identical. Equal entries are not always repeated. Results filed as inconclusive are left out. Unmarked numbers belong to inactive results. Calls of active or inactive are those of the source. Calls come from the whole dose curve.

Experiment: qHTS assay for small molecule disruptors of the mitochondrial membrane potential - 1 hr assay (AID 651754); note: nearly all actives have a fitted effect of over 35% in size
Conditions: series mostly up to 92.2 µM; ratio change, negative = depolarisation: at the top concentration
Description: National Center for Advancing Translational Sciences [NCATS]
NIH Chemical Genomics Center [NCGC]
National Institutes of Environmental Health Sciences [NIEHS]
National Toxicology Program [NTP]
Mitochondrial membrane potential (MMP), one of the parameters for mitochondrial function, is generated by mitochondrial electron transport chain that creates an electrochemical gradient by a series of redox reactions. This gradient drives the synthesis of ATP, a crucial molecule for various cellular processes. Measuring MMP in living cells is commonly used to assess the effect of chemicals on mitochondrial function. […] The dye accumulates in the mitochondria of healthy cells as aggregates, with red fluorescence. The mitochondrial potential collapses and the dye can no longer accumulate in the mitochondria and remains in the cytoplasm in monomers, with green fluorescence.
2,000 HepG2 cells in 5 uL/well were dispensed into black, clear-bottom 1536-well plates using a Multidrop Combi (Thermo Scientific) dispenser. The assay plates were incubated overnight at 37C to allow cells to attach to the wells, followed by the transfer of 23 nL compound or DMSO vehicle by a pin tool (Kalypsys). The plates were incubated for 1 hr at 37C and 5% CO2, followed by the addition of 5 uL of 2X Mito-MPS dye (BD Biosciences) into each well using Flying Reagent Dispenser (Aurora Discovery) and then following 30 min incubation at 37C. Fluorescence intensity (490nm excitation and 535nm emission for monomers; and 540nm excitation and 590nm emissions for aggregates) was measured using an Envision plate reader.
% is set by controls: 0 for no effect and ±100 for the full control effect; potency is the fitted concentration of half-maximal effect.

Row | Structure (SMILES) | Potency | ratio change, negative = depolarisation [%]
1 | c1ccc2c(c1)[nH]c1ccccc12 | 59.6 µM (active) | –
2 | Cc1c(N)cccc1N | 37.6 µM (active) | –
3 | Oc1c(Br)c(Br)c(Br)c(Br)c1Br | 33.5 µM (active) | –
4 | N#CSCSC#N | – | -3.41
5 | C[C@@H]1CC[C@@]2(OC1)O[C@H]1[C@@H](O)[C@H]3[C@@H]4CC[C@H]5C[C@@H](O[C@@H]6O[C@H](CO)[C@H](O[C@@H]7O[C@H](CO)[C@@H](O)[C@H](O[C@@H]8OC[C@@H](O)[C@H](O)[C@H]8O)[C@H]7O[C@@H]7O[C@H](CO)[C@@H](O)[C@H](O[C@@H]8O[C@H](CO)[C@@H](O)[C@H](O)[C@H]8O)[C@H]7O)[C@H](O)[C@H]6O)[C@H](O)C[C@]5(C)[C@H]4CC[C@]3(C)[C@H]1[C@@H]2C | 26.6 µM (active) | –
6 | O=[N+]([O-])c1cc(C(F)(F)F)cc([N+](=O)[O-])c1Cl | – | -11
7 | O=C(O)C1C(C(=O)O)C2(Cl)C(Cl)=C(Cl)C1(Cl)C2(Cl)Cl (centres undefined) | – | 1.04
8 | O=C(CCl)c1ccccc1 | – | 3.05
9 | Clc1ccc(C(c2ccc(Cl)cc2)C(Cl)Cl)cc1 | 59.6 µM (active) | –
10 | Oc1cc(Cl)cc(Cl)c1Cl | 42.2 µM (active) | –
11 | N#CC(Cl)Cl | – | -6.12
12 | c1ccc2cc3c(cc2c1)-c1cccc2cccc-3c12 | – | 2.33
13 | O=C1C2(Cl)C3(Cl)C4(Cl)C(Cl)(Cl)C5(Cl)C3(Cl)C1(Cl)C5(Cl)C24Cl (centres undefined) | 3.35 µM (active) and 10.6 µM (active) | –
14 | O=[N+]([O-])C(Br)Br | – | 1.09
15 | FC(F)(F)c1ccc(Cl)cc1 | – | -2.79
16 | CC(=O)[O-].CC(=O)[O-].O.O.[Cd+2] | – | -0.379
17 | [CH3][Hg][Cl] | 21.1 µM (active) | –
18 | OC(c1ccc(Cl)cc1)(c1ccc(Cl)cc1)C(Cl)(Cl)Cl | – | -0.834
19 | C(=NC1CCCCC1)=NC1CCCCC1 | – | -17.6
